BCR signal inh = inhibitors of chronic active B-cell receptor signaling; actives 0.05% (n = 340,000); ABC-DLBCL IkBa-CBG/CBR reporter, luminescence ratio, 4 h; Potency, µM (series often up to 46.1 µM), for inactives: at the highest dose activity change, negative = inhibition, actives largely listed as inhibitors; active = well fitted inhibition curve with a large enough effect in the signal ratio, with a control signal flat, not every such curve was filed as active; inconclusive = small, poorly fitted or top-dose-only effect, or effect the other way, or a change in a side signal; the % refers to the signal ratio;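 also: potency is read from the fitted curve at half-maximal effect; plate controls were basal doxycycline-induced cells for no effect and cells given 10 µM MG132 for full effect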
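TMD8 ABC-DLBCL cells carrying doxycycline-inducible green luciferase fused to IkappaBalpha plus unfused red luciferase were exposed to compounds (up to 46 uM) for 4 hrs at 37C. Activity came from the overlap-corrected green/red luminescence ratio.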
MCF10A rereplic = induces DNA re-replication in MCF 10a normal breast cells; AID 624296; MCF 10A DNA re-replication, Hoechst nuclear intensity, 48 h; Potency, µM (titrated, usually from 46.1 µM), inactives show at the top dose activity, positive = re-replication, hits mostly activators; actives 2.9% (n = 350,000); also: potency is read from the fitted curve at half-maximal effect; % of control where 0% means no effect; nearly all actives have a fitted effect of over 50% in size
DT40 TDP1 no CPT = qHTS for Inhibitors of human tyrosyl-DNA phosphodiesterase 1 (TDP1): qHTS in cells in absence of CPT; DT40 Tdp1-/- hTDP1 cells, no CPT, ATP luminescence, 48 h; Potency, µM (doses to about 46.2 µM), for inactives: at the top dose activity change, negative = growth inhibition, hits mostly inhibitors; actives 15% (n = 420,000); also: potency is read from the fitted curve at half-maximal effect; % is scaled to controls: 0 for no effect and ±100 for the full control effect; nearly all actives have a fitted effect of over 55% in size
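Growth of hTDP1-complemented DT40 Tdp1-knockout cells is measured by ATP luminescence after at least 48 hr compound exposure at 37 °C, with DMSO substituting for the 20 nM CPT used in the parallel screen.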
IL1B secr inh = inflammasome signaling inhibition, IL-1 beta readout. THP-1 LPS/ATP IL-1B secretion, AlphaLISA, 16 h; active compounds read low. AID 743279. activity change, % at 57.5 µM. actives 4.7% (n = 360,000); in the data active = activity change below about -50%; inconclusive = mostly about -30% to -49%; also: % is scaled to controls: 0 for no effect and ±100 for the full control effect
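Secreted IL-1B measured by AlphaLISA bead assay after 16 h compound exposure of THP-1 cells; compounds (final up to 57.5 uM) added 1 h before LPS (250 ng/mL) and ATP (1.25 mM) stimulation; lower signal means less secretion.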
DT40 TDP1 CPT = DT40-hTDP1 cell growth loss with CPT; chicken DT40 Tdp1-/-;hTDP1 cells + 20 nM CPT, ATP luminescence, 48 h; Potency, µM (series often up to 46.2 µM), without a hit: at the highest dose activity change, negative = growth inhibition, usual class: inhibitors; actives 12% (n = 420,000); also: potency is read from the fitted curve at half-maximal effect; % is scaled to controls: 0 for no effect and ±100 for the full control effect; nearly all actives have a fitted effect of over 55% in size
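Chicken DT40 Tdp1-/- cells complemented with human TDP1, 400 cells/well, exposed to compounds plus 20 nM camptothecin for at least 48 h at 37 C; viability read as ATP content by CellTiter-Glo luminescence.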
SW480 rerep = induces DNA re-replication in SW480 colon adenocarcinoma cells | SW480 DNA re-replication, Hoechst DNA content imaging, 48 h | Potency, µM (top dose mostly 46.1 µM), for the others: at the top dose re-replication activation, actives largely listed as activators | actives 1.8% (n = 340,000) | AID 624297; also: potency is read from the fitted curve at half-maximal effect; % of control where 0% means no effect; nearly all actives have a fitted effect of over 55% in size
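Compounds, transferred as 23 nL by pin tool, were incubated with cells for 48 hr; DNA content per nucleus was then quantified by Hoechst staining and fluorescence plate imaging.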
* = called active by the depositor; ? = inconclusive; . = no result given; ! = a repeat was not active. The list is not random: actives were taken first. Their share in the collection is about 19%. Unless noted, calls follow the shape of the dose curve; as a rule, active = well fitted curve in the direction sought with a large enough effect; inconclusive = small, poorly fitted or top-dose-only effect, or another doubt; inactive = no such curve, though single readings can be large; an effect the other way counts as inactive or inconclusive.

SMILES	BCR signal inh	MCF10A rereplic	DT40 TDP1 no CPT	IL1B secr inh	DT40 TDP1 CPT	SW480 rerep
COc1cc(/C=C(\CC(=O)O)c2nc3ccccc3s2)cc(OC)c1O	?	1%	?	35	-16%	6%
Cc1ccc(/C=C2\CC(C)CC3=C2NC(=S)NC3c2ccc(C)cc2)cc1 (centres undefined)	-2%	?	15µM*	-29	?	16%
Cc1cc(NC(=O)Cn2nc(-c3cccs3)ccc2=O)cc(C)c1Br	8%	-2%	29µM*	?	29µM*	-56%
O=C1NC(c2ccc(O)cc2)Nc2ccccc21 (centres undefined)	-10%	12µM*	?	21	?	?
CC1(C(=O)NS(=O)(=O)C2CC2)CCCN(C(=O)c2ccc3c(c2)OCO3)C1 (centres undefined)	.	.	5.8µM*	0	7.3µM*	.
N#Cc1cc2ccc(N3CCOCC3)cc2cc1C#N	?	0%	12µM*	31	7.3µM*	4%
O=C(Nc1ccc(S(=O)(=O)Nc2ncccn2)cc1)C1CC(=O)N(c2ccc(Cl)cc2)C1 (centres undefined)	4%	4%	4%	28	4%	-6%
Cc1cc(C)cc(OC(C)C(=O)Nc2ccccc2C(=O)NCc2cccnc2)c1 (centres undefined)	-3%	18%	?	-10	?	4%
O=C(O)CSc1ncnc2scc(-c3ccc(Br)cc3)c12	11%	3%	15%	15	9%	-4%
O=[N+]([O-])c1cc2c(c(CSc3nnnn3-c3ccc(O)cc3)c1)OCOC2	-6%	4%	23µM*	-15	21µM*	3%
CCOc1cccc(NC(=O)c2sc3nc(-c4ccc(F)cc4)ccc3c2N)c1	.	.	?	.	-24%	.
O=C(Nc1ccccc1O)c1ccc(NS(=O)(=O)c2cccc3cccnc23)cc1	?	15%	7.3µM*	32	4.1µM*	18%
Cc1cc(OCC(=O)NCc2cccnc2)ccc1[N+](=O)[O-]	4%	1%	-10%	7	-2%	2%
Cc1ccc2nc(-c3cccs3)c(Nc3c(C)cccc3C)n2c1	.	.	26µM*	.	23µM*	.
N#Cc1cn(-c2cccc(C(F)(F)F)c2)c(=O)[nH]c1=O	?	-1%	-4%	27	8%	-4%
CCCN1CCC(CCOc2ccccc2)(C(=O)OCC)CC1	2%	23%	1%	1	-6%	-13%
COCCN(Cc1ccc(OC)cc1)c1c(C)nc2ccc(C(=O)Nc3ccc(NC(C)=O)cc3)cn12	.	.	?	18	?	.
COC(=O)c1ccc(C(=O)N2CCCC(C)(C(=O)NS(=O)(=O)C3CC3)C2)cc1 (centres undefined)	.	.	1.5µM*	33	?	.
Cc1ccc(OCC(=O)Nc2ccccc2N2CCOCC2)c(C)c1	16%	20%	?	-13	18µM*	7%
CCC(C)NCCCCOc1ccc(C)cc1[N+](=O)[O-] (centres undefined)	-2%	23%	-20%	-9	?	-5%
COc1cc(C2C(C#N)=C(N)N(c3sc4c(c3C#N)CCCC4)C3=C2C(=O)CC(C)(C)C3)cc(OC)c1OC (centres undefined)	7%	0%	16µM*	64	21µM*	-6%
COc1ccc(-c2csc(NC(=O)CSc3nc(SC)ns3)n2)cc1	?	?	23µM*	9	?	1%
Cc1cc(C)n2c(Nc3cccc(C(F)(F)F)c3)c(-c3ccsc3)nc2n1	.	.	16µM*	.	16µM*	.
COC(=O)c1ccc2cc(OC)cc([N+](=O)[O-])c2n1	.	-6%	-17%	9	-17%	-1%
CCCN(CCC)CC(O)Cn1cc(/C=C/C(=O)c2ccc(C)cc2)c2ccccc21 (centres undefined)	.	.	21µM*	.	?	.
SMILES	BCR signal inh	MCF10A rereplic	DT40 TDP1 no CPT	IL1B secr inh	DT40 TDP1 CPT	SW480 rerep
COc1ccc(-c2[nH]c(-c3ccc(C)cc3)nc2SCC(=O)NC2CCCC2)cc1	?	?	?	-26	?	?
COc1cc2c3nc4n(c(=O)c3n(CC(=O)NCC3CCCO3)c2cc1OC)CCS4 (centres undefined)	6%	0%	3%	26	-1%	5%
COc1ccccc1-n1nnnc1SC(C)C(=O)NC1CCCC1 (centres undefined)	2%	0%	-9%	1	-2%	0%
Cc1ccc(Cl)cc1-n1ncc2c(NC3CCCCC3)ncnc21	-1%	.	15µM*	.	9.2µM*	.
CCCCCC1Nc2cc(C(F)(F)F)c(S(N)(=O)=O)cc2S(=O)(=O)N1 (centres undefined)	.	.	-1%	.	-1%	.
O=C(NN=C(c1ccccc1)c1ccccc1)C(CCl)C1CCCCC1 (centres undefined)	0%	0%	-14%	34	-1%	-1%
COc1cc2c(cc1OC)C(C)N(C(=O)Nc1cc(C)cc(C)c1)CC2 (centres undefined)	?	3.7µM*	2.6µM*	35	3.3µM*	?
CN[C@H]1C[C@H]2c3cc(-c4ccccc4)ccc3CCN2C(=O)[C@H]1[C@H](C)O	.	.	?	0	?	.
CCOc1ccc2c(c1)C(C)=CC(C)(C)N2	-7%	?	?	-5	13µM*!	0%
O=C1CC(NS(=O)(=O)c2ccc([N+](=O)[O-])cc2)CN1c1cccc(F)c1 (centres undefined)	1%	7%	?	1	-12%	-3%
CN(C(=O)c1cccc(NC(=O)Cc2ccc(NC(=O)C3CCN(C(=O)CCc4ccccc4)CC3)cc2)c1)C1CC1	.	2%	10µM*	11	16µM*	19%
COc1ccc(-n2c(C)nnc2SCc2nc(-c3ccc(OC)c(OC)c3)no2)cc1	.	.	-23%	.	-24%	.
Cc1cccn2c(=O)c(C(=O)NCCc3ccc(S(N)(=O)=O)cc3)c(O)nc12	.	.	-3%	.	-12%	.
CC(=O)Oc1ccc(C(=O)Nc2cc(NC(=O)c3ccc(OC(C)=O)cc3)cc(C(=O)NC(C)(C)C)c2)cc1	?	8%	26µM*	-64*	21µM*	1%
Cc1cccc(CN2C(=O)CSc3ccc(C(=O)NC4CC4)cc32)c1	-2%	9%	?	-4	0.73µM*	-18%
O=C(NCCCN1CCOCC1)c1cc2nc(-c3ccco3)cc(C(F)(F)F)n2n1	2%	-3%	0%	-5	9%	-2%
